Results filed as inconclusive are left out. The source made the active and inactive calls. Unless noted, calls come from the whole dose curve.
Assays:
[1] = qHTS for Inhibitors of the Functional Ribonucleoprotein Complex (vRNP) of Lassa (LASV) Arenavirus: LASV Primary Screen - GLuc reporter signal (AID 1347082; calls by dose curve; tested in HEK293 reporter line; note: nearly all actives have a fitted effect of over 60% in size)
[2] = qHTS for Inhibitors of the Functional Ribonucleoprotein Complex (vRNP) of Lassa (LASV) Arenavirus: Viability assay - alamar blue signal for LASV Primary Screen (AID 1347083; calls by dose curve; tested in HEK293 reporter line; note: nearly all actives have a fitted effect of over 80% in size)
[3] = qHTS for Inhibitors of the Functional Ribonucleoprotein Complex (vRNP) of Lymphocytic Choriomeningitis Arenaviruses (LCMV): Viability assay - alamar blue signal for LCMV Primary Screen (AID 1347085; calls by dose curve; tested in HEK293 reporter line; note: nearly all actives have a fitted effect of over 80% in size)
[4] = target: Nucleoprotein (Lymphocytic choriomeningitis virus (strain Armstrong)) (UniProt P09992); assay: qHTS for Inhibitors of the Functional Ribonucleoprotein Complex (vRNP) of Lymphocytic Choriomeningitis Arenaviruses (LCMV): LCMV Primary Screen - GLuc reporter signal (AID 1347086); note: nearly all actives have a fitted effect of over 70% in size
% is set by controls: 0 for no effect and ±100 for the full control effect.
Note: series mostly up to about 57 µM.

Nucleoprotein (Lymphocytic choriomeningitis virus (strain Armstrong)), sequence (P09992 whole entry, looked up): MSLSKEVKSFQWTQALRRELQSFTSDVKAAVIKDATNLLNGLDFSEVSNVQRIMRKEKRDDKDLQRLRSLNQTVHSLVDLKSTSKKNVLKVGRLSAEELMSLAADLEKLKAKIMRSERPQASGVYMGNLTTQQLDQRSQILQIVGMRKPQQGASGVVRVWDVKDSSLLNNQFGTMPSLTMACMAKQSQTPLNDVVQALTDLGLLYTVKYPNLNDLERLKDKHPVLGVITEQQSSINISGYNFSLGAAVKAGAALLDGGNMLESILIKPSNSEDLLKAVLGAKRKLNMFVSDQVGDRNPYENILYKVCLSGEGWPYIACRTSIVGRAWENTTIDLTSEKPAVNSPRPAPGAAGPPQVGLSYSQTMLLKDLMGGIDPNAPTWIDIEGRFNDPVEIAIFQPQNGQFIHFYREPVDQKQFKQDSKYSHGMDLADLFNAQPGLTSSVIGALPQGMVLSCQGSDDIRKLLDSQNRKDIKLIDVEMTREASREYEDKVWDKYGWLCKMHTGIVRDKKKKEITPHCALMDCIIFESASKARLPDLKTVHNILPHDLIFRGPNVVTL

COc1cc2c(O)c3c(c(-c4ccc5c(c4)OCO5)c2cc1OC)C(=O)OC3
inactive: Potency [1] | Potency [2] | Potency [3] | Potency [4]

COc1cc(C)ccc1C(C)C
inactive: Potency [1] | Potency [2] | Potency [3] | Potency [4]

O=c1c(O[C@@H]2OC([C@H](O)CO)[C@H](O)[C@H]2O)c(-c2ccc(O)c(O)c2)oc2cc(O)cc(O)c12 (stereo not given in full)
inactive: Potency [1] | Potency [2] | Potency [3] | Potency [4]

C=C[C@]1(C)C=C2C(=O)[C@@]3(O)OC(=O)[C@@]4(CCCC(C)(C)[C@H]34)[C@@]2(O)CC1
inactive: Potency [1] | Potency [2] | Potency [3] | Potency [4]

CCCCCOC(=O)CCC
inactive: Potency [1] | Potency [2] | Potency [3] | Potency [4]

CC(C=O)Cc1ccc(C(C)C)cc1 (stereo not given)
inactive: Potency [1] | Potency [2] | Potency [3] | Potency [4]

O=c1[nH]c(O)c(/C=C2\C=Nc3ccccc32)[nH]1
inactive: Potency [1] | Potency [2] | Potency [3] | Potency [4]

C=C1C[C@@]23CC[C@H]4[C@@](C)(CCC[C@@]4(C)C(=O)OC4OC(CO)C(O)C(O)C4O)[C@@H]2CC[C@]1(OC1OC(CO)C(O)C(O)C1OC1OC(CO)C(O)C(O)C1O)C3 (stereo not given in full)
inactive: Potency [1] | Potency [2] | Potency [3] | Potency [4]

COc1cc(C)c(C(=O)Oc2cc(C)c(C(=O)O)c(O)c2C)c(O)c1C
inactive: Potency [1] | Potency [2] | Potency [3] | Potency [4]

Cc1ccc2ccccc2n1
inactive: Potency [1] | Potency [2] | Potency [3] | Potency [4]

c1csc(-c2ccc(-c3cccs3)s2)c1
inactive: Potency [1] | Potency [2] | Potency [3] | Potency [4]

CC(C)=CCCC1(C)C=Cc2c(c(C)cc3c2[nH]c2cc(O)ccc23)O1 (stereo not given)
inactive: Potency [1] | Potency [2] | Potency [3] | Potency [4]

CCCCCCCCCCCCCC(=O)OCC(O)CO (stereo not given)
inactive: Potency [1] | Potency [2] | Potency [3] | Potency [4]

CCCCC[C@H](O)/C=C/[C@H]1OC(O)C[C@H](O)[C@@H]1C/C=C\CC(=O)O (stereo not given in full)
inactive: activity change, negative = inhibition [1] -6.19% [at 0.757 µM] | activity change, negative = reduced viability [2] 12.3% [at 0.757 µM] | activity change, negative = lower viability [3] -0.195% [at 0.757 µM] | activity change, negative = inhibition [4] 5.45% [at 0.757 µM]

O=C(O)CC(=O)Nc1ccccc1C(=O)O
inactive: Potency [1] | Potency [2] | Potency [3] | Potency [4]

CC/C=C\C[C@H](O)/C=C/C=C\C/C=C\C/C=C\CCCC(=O)O
inactive: activity change, negative = inhibition [1] -0.193% [at 0.757 µM] | activity change, negative = reduced viability [2] 19.4% [at 0.757 µM] | activity change, negative = lower viability [3] 7.46% [at 0.757 µM] | activity change, negative = inhibition [4] 12.1% [at 0.757 µM]

C/C(=C\C(=O)O)CC(=O)O
inactive: Potency [1] | Potency [2] | Potency [3] | Potency [4]

C[C@H](Cn1cnc2c(N)ncnc21)OCP(=O)(O)O
inactive: Potency [1] | Potency [2] | Potency [3] | Potency [4]

CC/C=C\CCCCCCCCCCOC(C)=O
inactive: Potency [1] | Potency [2] | Potency [3] | Potency [4]

[3H]C([3H])([3H])C(O)(CCC[C@@H](C)C1CC[C@H]2/C(=C/C=C3/C[C@@H](O)CCC3=C)CCC[C@]12C)C([3H])([3H])[3H] (stereo not given in full)
inactive: Potency [1] | Potency [2] | Potency [3] | Potency [4]

C/C(=N/N=C(\C)c1ccccc1O)c1ccccc1O
inactive: Potency [1] | Potency [2] | Potency [3] | Potency [4]

COc1c2c(cc3oc(C)cc(=O)c13)OC(C(C)(C)OC1OC(CO)C(O)C(O)C1O)C2 (stereo not given)
inactive: Potency [1] | Potency [2] | Potency [3] | Potency [4]

O=C1C=CC[C@H](/C=C/C[C@@H](O)C[C@H](O)CCc2ccccc2)O1
inactive: Potency [1] | Potency [2] | Potency [3] | Potency [4]

O=C(O)c1ccccc1Cc1ccccc1
inactive: Potency [1] | Potency [2] | Potency [3] | Potency [4]

Cc1ccc(-c2ccccc2)cc1
inactive: Potency [1] | Potency [2] | Potency [3] | Potency [4]

C=C1C(=O)OC2C=C(CO)CCC=C(CO)CC(OC(=O)C(C)C)C12 (stereo not given)
inactive: Potency [1] | Potency [2] | Potency [3] | Potency [4]

COC(=O)/C=C\C(=O)O
inactive: Potency [1] | Potency [2] | Potency [3] | Potency [4]

COc1ccc(C(C)=O)cc1
inactive: Potency [1] | Potency [2] | Potency [3] | Potency [4]

O=C1c2c(O)cc(O)cc2O[C@@]12c1c(cc(O)c3c1O[C@H](c1ccc(O)cc1)[C@@H](O)C3)O[C@@H]2c1ccc(O)cc1
inactive: Potency [1] | Potency [2] | Potency [3] | Potency [4]

C[C@H]1[C@H](C)CC[C@]2(C(=O)O)CC[C@]3(C)C(=CC[C@@H]4[C@@]5(C)C[C@@H](O)[C@H](O)C(C)(C)[C@@H]5CC[C@]43C)[C@H]12
inactive: Potency [1] | Potency [2] | Potency [3] | Potency [4]

Cc1cnccn1
inactive: Potency [1] | Potency [2] | Potency [3] | Potency [4]

COc1cc(O)c2c(=O)c3c(O)ccc(O)c3oc2c1
inactive: Potency [1] | Potency [2] | Potency [3] | Potency [4]

OCCN1C[C@H](O)[C@@H](O)[C@H](O)[C@@H]1CO
inactive: Potency [1] | Potency [2] | Potency [3] | Potency [4]

CCCC/C=C/C=C\C=O
inactive: Potency [1] | Potency [2] | Potency [3] | Potency [4]

C/C(=C/CCC(C)(O)C1CC[C@@]2(C)[C@@H]3CC=C4[C@@H](CC[C@H](O[C@H]5O[C@@H](CO)[C@H](O)[C@@H](O)[C@@H]5O)C4(C)C)[C@]3(C)C(=O)C[C@]12C)CO[C@@H]1O[C@H](CO)[C@@H](O)[C@H](O)[C@H]1O (stereo not given in full)
inactive: Potency [1] | Potency [2] | Potency [3] | Potency [4]

COc1ccc2c(=O)cc(-c3ccccc3)n(C)c2c1
inactive: Potency [1] | Potency [2] | Potency [3] | Potency [4]

CC(=O)CCc1ccc(O)cc1
inactive: Potency [1] | Potency [2] | Potency [3] | Potency [4]

Clc1cccc(-c2nnnn2Cc2cccnc2)c1Cl
inactive: Potency [1] | Potency [2] | Potency [3] | Potency [4]

COc1ccc(C[C@H]2c3cc(O)c(OC)cc3CC[N+]2(C)[O-])cc1O (stereo not given in full)
inactive: Potency [1] | Potency [2] | Potency [3] | Potency [4]

C=C1C2C[C@H](O)C(C)(C)[C@@]2(O)[C@H](O)C[C@]23C[C@@](C)(O)[C@H](CC[C@H]12)[C@H]3O (stereo not given in full)
inactive: Potency [1] | Potency [2] | Potency [3] | Potency [4]

CC(C)(C)c1ccccc1
inactive: Potency [1] | Potency [2] | Potency [3] | Potency [4]

OCc1ccccc1O[C@@H]1O[C@H](CO)[C@H](O)[C@H](O)[C@H]1O
inactive: Potency [1] | Potency [2] | Potency [3] | Potency [4]

CCCO
inactive: Potency [1] | Potency [2] | Potency [3] | Potency [4]

COCCOCCOCCOCCOC
inactive: Potency [1] | Potency [2] | Potency [3] | Potency [4]

CC1=CCC[C@H]2[C@H](C1)C(=O)C[C@@H](C)[C@]2(C)CC/C(=C/CO)CO
inactive: Potency [1] | Potency [2] | Potency [3] | Potency [4]

CCCCCCCCC1CCC(=O)O1 (stereo not given)
inactive: Potency [1] | Potency [2] | Potency [3] | Potency [4]

CCCCCCCCCCOS(=O)(=O)O
inactive: Potency [1] | Potency [2] | Potency [3] | Potency [4]

CC(O)C1C(=O)N2C(C(=O)O)=C(SC3CNC(C(=O)N(C)C)C3)C(C)C12 (stereo not given)
inactive: Potency [1] | Potency [2] | Potency [3] | Potency [4]

O=C(Nc1ncc(SCCN2CCCC2)s1)[C@]1(c2ccc(S(=O)(=O)C3CC3)cc2)C[C@@H]1C1CCCCC1
inactive: Potency [1] | Potency [2] | Potency [3] | Potency [4]

CC1(C)C(CO)=CC(=O)C2=C1SCC(=O)N2
inactive: Potency [1] | Potency [2] | Potency [3] | Potency [4]

Nc1[nH]c(=O)nc2c1ncn2C1OC(CO)C(O)C1O (stereo not given)
inactive: Potency [1] | Potency [2] | Potency [3] | Potency [4]

O=C(Nc1nnc(-c2ccco2)o1)c1cc(-c2ccccc2)nc2ccccc12
inactive: Potency [1] | Potency [2] | Potency [3] | Potency [4]

Cc1cc2c(c(CO)c1CCO)C(=O)[C@@H](C)[C@@H]2O
inactive: Potency [1] | Potency [2] | Potency [3] | Potency [4]

CCCSSCCC
inactive: Potency [1] | Potency [2] | Potency [3] | Potency [4]

Nc1oc2ccccc2c1C(=O)Cc1ccccc1O[C@@H]1O[C@H](CO)[C@@H](O)[C@H](O)[C@H]1O
inactive: Potency [1] | Potency [2] | Potency [3] | Potency [4]

CC(C)C[C@H](NC(=O)c1cc2ccccc2s1)C(=O)N1CCN(C(=O)[C@H](CO)NS(=O)(=O)c2ccc(Cl)cc2Cl)CC1
inactive: Potency [1] | Potency [2] | Potency [3] | Potency [4]

C[C@]12C[C@H](O)CC(CO)(CO)C1[C@H](O)C[C@@]13CC4[C@@H](CC12)[C@@]4(C)C3 (stereo not given in full)
inactive: Potency [1] | Potency [2] | Potency [3] | Potency [4]

Cc1cc(-c2nnc3n2CCCCC3)c(C)n1-c1ccccc1
inactive: Potency [1] | Potency [2] | Potency [3] | Potency [4]

C/C=C\C/C=C/CCCCCCCCOC(C)=O
inactive: Potency [1] | Potency [2] | Potency [3] | Potency [4]

COc1cc(C)cc(O)c1
inactive: Potency [1] | Potency [2] | Potency [3] | Potency [4]

— PubChem BioAssay (NCATS)
